Laboratory results as given in PubChem BioAssay (Tox21).
Results filed as inconclusive are left out. Where a call stands in place of a potency, no number is given. Activity calls are given as the source filed them. Unless noted, calls come from the whole dose curve; as a rule, active = well fitted curve in the direction sought with a large enough effect in the repeat runs; inconclusive = weak or mixed curves; inactive = no such curve, though single readings can be large; an effect the other way counts as inactive or inconclusive.

Experiments:
[1] = qHTS assay to identify small molecule antagonists of the glucocorticoid receptor (GR) signaling pathway - cell viability counter screen (AID 720693); note: nearly all actives have a fitted effect of over 55% in size
[2] = qHTS assay for identifying genotoxic compounds that show differential cytotoxicity against isogenic chicken DT40 cell lines with known DNA damage response pathways - wild type cell line (AID 743012); note: nearly all actives have a fitted effect of over 60% in size
Outline: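 Using parental DT40 (300 cells/well), compounds delivered in DMSO incubate 40 h at 37 C/5% CO2. CellTiter-Glo reagent then stands 30 min at room temperature, and luminescence gives cell viability.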

[3] = qHTS assay to identify small molecule antagonists of the androgen receptor (AR) signaling pathway - cell viability counter screen (AID 743033; note: nearly all actives have a fitted effect of over 45% in size; note: potency is the fitted concentration of half-maximal effect)
[4] = qHTS assay to identify small molecule antagonists of the androgen receptor (AR) signaling pathway using the MDA cell line - cell viability counter screen (AID 743041; note: nearly all actives have a fitted effect of over 45% in size)
Outline: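 Cells were plated at 3,000 per well and left 5 h. Compounds in DMSO were then pinned in, followed by R1881. After 16 h at 37C, CellTiter-Fluor fluorescence gave viability.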

[5] = qHTS assay for identifying genotoxic compounds that show differential cytotoxicity against isogenic chicken DT40 cell lines with known DNA damage response pathways - Rad54/Ku70 mutant cell line (AID 743015); note: nearly all actives have a fitted effect of over 60% in size; note: potency is the fitted concentration of half-maximal effect
[6] = target: Androgen receptor (Homo sapiens) (UniProt P10275); test: qHTS assay to identify small molecule agonists of the androgen receptor (AR) signaling pathway (AID 743036; active = well fitted activation curve with a large enough effect in the signal ratio in the repeat runs, with a control signal flat, not every such curve was filed as active; the % refers to the signal ratio)
Chain of Androgen receptor (Homo sapiens) (P10275 whole entry, looked up): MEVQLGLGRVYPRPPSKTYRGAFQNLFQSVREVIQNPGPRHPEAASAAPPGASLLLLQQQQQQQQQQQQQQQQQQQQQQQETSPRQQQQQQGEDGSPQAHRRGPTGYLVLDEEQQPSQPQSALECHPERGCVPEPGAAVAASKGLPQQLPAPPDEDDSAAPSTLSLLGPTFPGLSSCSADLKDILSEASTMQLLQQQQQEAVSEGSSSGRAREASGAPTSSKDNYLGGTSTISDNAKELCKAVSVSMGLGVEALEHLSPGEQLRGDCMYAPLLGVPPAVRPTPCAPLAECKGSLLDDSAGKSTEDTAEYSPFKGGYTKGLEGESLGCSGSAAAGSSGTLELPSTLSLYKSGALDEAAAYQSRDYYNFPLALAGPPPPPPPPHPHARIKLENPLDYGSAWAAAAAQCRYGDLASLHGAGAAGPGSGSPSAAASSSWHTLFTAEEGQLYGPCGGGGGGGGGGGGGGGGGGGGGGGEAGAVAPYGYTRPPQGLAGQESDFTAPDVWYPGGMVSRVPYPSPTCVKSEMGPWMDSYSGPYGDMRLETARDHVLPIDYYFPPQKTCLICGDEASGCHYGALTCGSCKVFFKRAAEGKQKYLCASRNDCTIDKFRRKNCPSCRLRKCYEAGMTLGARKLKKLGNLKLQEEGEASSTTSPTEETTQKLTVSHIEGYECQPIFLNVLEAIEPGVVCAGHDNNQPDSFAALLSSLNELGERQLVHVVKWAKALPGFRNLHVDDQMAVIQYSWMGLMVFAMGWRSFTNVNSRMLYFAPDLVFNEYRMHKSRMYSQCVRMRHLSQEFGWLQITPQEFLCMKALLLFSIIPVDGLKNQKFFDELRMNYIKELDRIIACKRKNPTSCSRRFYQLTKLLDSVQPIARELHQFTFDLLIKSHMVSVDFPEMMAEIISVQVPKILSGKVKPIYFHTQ
Outline: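 Fluorescence from a beta-lactamase FRET substrate served as read-out in AR-UAS-bla GripTite HEK293 cells. Cells were treated with DMSO-dissolved compounds for 16 h at 37C, then with LiveBLAzer B/G substrate for 2 h at room temperature.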

[7] = target: Androgen receptor (Homo sapiens) (UniProt P10275); test: qHTS assay to identify small molecule agonists of the androgen receptor (AR) signaling pathway using the MDA cell line (AID 743040; note: nearly all actives have a fitted effect of over 20% in size)
Outline: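 Cells plated, 5 h at 37C/0% CO2; compound or DMSO pinned; 16 h at 37C; ONE-Glo added; luminescence measured after 30 min at room temperature. Reporter line: MDA-kb2 with MMTV-luciferase responsive to AR and GR.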

[8] = target: Androgen receptor (Homo sapiens) (UniProt P10275); test: qHTS assay to identify small molecule antagonists of the androgen receptor (AR) signaling pathway using the MDA cell line (AID 743042; note: nearly all actives have a fitted effect of over 55% in size)
Outline: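 Antagonist mode: compounds plus R1881 agonist added to MDA-kb2 AR-luc cells, incubated 16 h at 37C. Luciferase reporter luminescence quantified, with multiplexed CellTiter-Fluor readout for cell viability.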

[9] = target: Androgen receptor (Homo sapiens) (UniProt P10275); test: qHTS assay to identify small molecule antagonists of the androgen receptor (AR) signaling pathway (AID 743035; active = well fitted inhibition curve with a large enough effect in the signal ratio in the repeat runs, not every such curve was filed as active; the % refers to the signal ratio)
Outline: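 Using qHTS, AR-UAS-bla GripTite HEK293 cells received compound, then R1881, and were cultured 16 h at 37C/5% CO2 before a 2 h room-temperature LiveBLAzer B/G FRET substrate step and fluorescence measurement.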

[10] = qHTS assay for identifying genotoxic compounds that show differential cytotoxicity against isogenic chicken DT40 cell lines with known DNA damage response pathways - Rev3 mutant cell line (AID 743014); note: nearly all actives have a fitted effect of over 55% in size; note: potency is the fitted concentration of half-maximal effect

| SMILES | outcome [1] | Potency [2] | Potency [3] | Potency [4] | Potency [5] | outcome [6] | outcome [7] | Potency [8] | Potency [9] | Potency [10] |
| --- | --- | --- | --- | --- | --- | --- | --- | --- | --- | --- |
| CC[C@H](C)C(=O)O[C@H]1C[C@H](O)C=C2C=C[C@H](C)[C@H](CC[C@@H](O)C[C@@H](O)CC(=O)O)[C@H]21 | inactive | inactive | inactive | inactive | – | – | – | – | – | – |
| O=C1c2ccccc2C(=O)c2cc(S(=O)(=O)O)ccc21 | inactive | inactive | inactive | inactive | inactive | – | – | – | – | – |
| CC(=C(CCOC(=O)C(C)C)SSC(CCOC(=O)C(C)C)=C(C)N(C=O)Cc1cnc(C)nc1N)N(C=O)Cc1cnc(C)nc1N | inactive | inactive | inactive | inactive | inactive | – | – | – | – | – |
| CC(=O)NCc1c(I)c(NC(C)=O)c(I)c(C(=O)O)c1I | inactive | inactive | inactive | inactive | inactive | inactive | inactive | inactive | – | – |
| CNS(=O)(=O)CCc1ccc2[nH]cc(C3CCN(C)CC3)c2c1 | inactive | inactive | inactive | inactive | inactive | – | – | – | – | – |
| O=C1c2ccccc2C(=O)N1CCl | inactive | inactive | inactive | inactive | – | inactive | inactive | inactive | inactive | – |
| Cc1cc(Cl)c(C)cc1Cl | inactive | – | inactive | inactive | inactive | inactive | inactive | inactive | – | inactive |
| N#Cc1ccc(C(=O)O)cc1 | inactive | – | inactive | inactive | 61.1 µM (active) | inactive | inactive | inactive | inactive | 30.6 µM (active) |
| CCC(C)NC(N)=O (stereo not drawn) | inactive | inactive | inactive | inactive | inactive | inactive | inactive | inactive | inactive | – |
| CNC(=O)[C@H]1O[C@@H](n2cnc3c(NCc4cc(Cl)ccc4OCc4cc(C)no4)ncnc32)[C@H](O)[C@@H]1N | inactive | – | inactive | inactive | inactive | inactive | inactive | inactive | inactive | inactive |
| CC(=O)N[C@@H](CCC(=O)O)C(=O)O | inactive | inactive | inactive | inactive | inactive | – | – | – | – | – |
| CCCOC(=O)C(C)O (stereo not drawn) | – | – | – | inactive | – | inactive | inactive | inactive | inactive | – |
| CC(=O)c1ccc2c(c1)Cc1ccccc1-2 | inactive | – | inactive | inactive | inactive | – | – | – | – | inactive |
| CC(C)(C)c1n[nH]c(=S)n(N)c1=O | inactive | – | inactive | inactive | inactive | – | – | – | – | inactive |
| CCOC(=O)c1ccc(OC(=O)CCCCCN=C(N)N)cc1 | inactive | – | – | inactive | inactive | – | – | – | – | – |
| Cc1ccsc1/C=C/C1=NCCCN1C | – | inactive | inactive | inactive | inactive | – | – | – | – | inactive |
| CCCCCCCCC(=O)Cl | inactive | – | inactive | inactive | inactive | – | – | – | – | inactive |
| C#CC(C)N(C)C(=O)Nc1ccc(Cl)cc1 (stereo not drawn) | inactive | – | inactive | inactive | – | inactive | inactive | inactive | – | – |
| O=C(c1ccc(O)cc1)c1ccc(O)c(O)c1O | inactive | – | inactive | – | – | – | – | – | – | – |
| Cc1cccc(C)c1OCC(C)N (stereo not drawn) | inactive | – | – | inactive | – | – | – | – | – | – |
| CCCC/C=C/C=C\C=O | inactive | – | – | inactive | 61.1 µM (active) | inactive | inactive | inactive | – | – |
| COC(=O)CCc1ccc(OCC(O)CNC(C)C)cc1 (stereo not drawn) | inactive | – | inactive | inactive | – | – | – | – | – | – |
| BrCc1cccc(Oc2ccccc2)c1 | inactive | – | inactive | – | – | – | inactive | inactive | inactive | – |

| SMILES | outcome [1] | Potency [2] | Potency [3] | Potency [4] | Potency [5] | outcome [6] | outcome [7] | Potency [8] | Potency [9] | Potency [10] |
| --- | --- | --- | --- | --- | --- | --- | --- | --- | --- | --- |
| C[C@H](N)[C@H](O)c1cccc(O)c1 | – | inactive | inactive | inactive | inactive | – | – | – | – | inactive |
| O=S(=O)(O)c1cc(O)c2ccc(Nc3ccccc3)cc2c1 | inactive | – | inactive | inactive | inactive | – | – | – | – | inactive |
| CN(CCOc1ccc(NS(C)(=O)=O)cc1)CCc1ccc(NS(C)(=O)=O)cc1 | inactive | – | inactive | inactive | 13.3 µM (active) | – | – | – | – | – |
| Cc1cc(C(C)(C)C)c(O)c(C)c1CC1=NCCN1 | inactive | – | – | inactive | – | inactive | inactive | inactive | inactive | inactive |
| Cc1cccc2nccnc12 | inactive | – | inactive | inactive | inactive | – | – | – | – | inactive |
| CC(C)CC(=O)O | – | – | inactive | inactive | – | – | – | – | – | – |
| CCN(CC)CC(=O)Nc1c(C)cccc1C | inactive | – | – | inactive | inactive | inactive | inactive | inactive | – | – |
| CC(=O)/C=C/C1C(C)=CCC(C)C1(C)C (stereo not drawn) | inactive | – | inactive | inactive | 48.6 µM (active) | – | – | – | – | – |
| COC(=O)[C@@H]1[C@H]2C[C@H]3c4[nH]c5ccccc5c4CCN3C[C@@H]2CC[C@@H]1O | inactive | – | inactive | inactive | – | – | – | – | – | – |
| CC1COc2ccccc2N1 (stereo not drawn) | inactive | – | inactive | inactive | inactive | – | – | – | – | inactive |
| OC[C@H](Cc1cccc(O)c1)[C@H](CO)Cc1cccc(O)c1 | inactive | – | inactive | inactive | – | – | – | – | – | – |
| CC(C)(C)c1cc(CCC(=O)NN)cc(C(C)(C)C)c1O | inactive | – | inactive | inactive | – | – | – | – | – | – |
| CC(C)OC(=O)CCCCC(=O)OC(C)C | – | – | inactive | inactive | inactive | – | – | – | – | – |
| O=C(O)c1cc(Br)c(O)c(Br)c1 | inactive | – | inactive | inactive | inactive | inactive | inactive | inactive | inactive | – |
| CC(CO)c1ccccc1 (stereo not drawn) | – | inactive | inactive | inactive | inactive | inactive | inactive | inactive | – | inactive |
| CCOc1cc([N+](=O)[O-])c(OCC)cc1N1CCOCC1 | – | inactive | inactive | inactive | inactive | – | – | – | – | – |
| CCCN1C[C@H](CSC)C[C@@H]2c3cccc4[nH]cc(c34)C[C@H]21 | inactive | – | inactive | – | – | – | – | – | – | inactive |
| On1nnc2ccccc21 | inactive | – | 0.616 µM (active) | inactive | – | – | – | – | – | – |
| Nc1nnc(-c2cccc(Cl)c2Cl)c(N)n1 | – | inactive | inactive | inactive | inactive | – | – | – | – | inactive |
| NC(CO)C(=O)NNCc1ccc(O)c(O)c1O (stereo not drawn) | inactive | – | inactive | inactive | inactive | inactive | inactive | inactive | inactive | – |
| CCCCCCCCSCC | inactive | – | inactive | inactive | inactive | – | – | – | – | inactive |
| C[C@@H]1O[C@@H](O[C@@H]2[C@@H](O)[C@H](OCCc3ccc(O)c(O)c3)O[C@H](CO[C@@H]3O[C@H](CO)[C@@H](O)[C@H](O)[C@H]3O)[C@H]2OC(=O)/C=C/c2ccc(O)c(O)c2)[C@H](O)[C@H](O)[C@H]1O | inactive | – | inactive | inactive | – | – | – | – | – | – |
| O=C(/N=N/C(=O)OCc1ccccc1)OCc1ccccc1 | inactive | – | inactive | inactive | 61.1 µM (active) | – | – | – | – | – |
